Among the data in the OligoGym collection are sensor-assay potency score (higher = more potent) values, retold here.
Also: reference of the scale not given here.

The target of the first assay is LEKR1. As to the kind of experiment: pooled miR-30 sensor sort-seq; sequence = guide strand. Conditions: shRNA.
Sequence TTTCCTTTGAATTAGATTCTTC displayed a sensor-assay potency score (higher = more potent) of 0.113.
With TTCTGCTTCAATCTTCTCCTTC, the sensor-assay potency score (higher = more potent) amounted to 0.505.
TTCTCTACGCACTGTCTCCTGA: the sensor-assay potency score (higher = more potent) was -0.0391.

Another assay deals with LENG8. Described as above. Particulars: shRNA.
Take TTGTACTGCTGGTACCACTGGT: the sensor-assay potency score (higher = more potent) is 0.0135.
As to TTCTTCAGCTCTCGCTCCGGGT, the sensor-assay potency score (higher = more potent) is -0.923.
In the case of TGTTGAACTTGAGACCTCCAGT, the sensor-assay potency score (higher = more potent) was -0.589.
Same read-out and setting: the same measure for TGTACTGAGAAGACCAATCTGT: 0.223; for TTGAGCAGCTTTTCCGTGCGGT: 0.289; for TTCATGGTCACCCTTCTCCAAG: -1.23.
The same measure, in the same setting: in the case of TAAATTTACAACCCAAGTCCAC it was -0.679; in that of TCCACCGTGAACTCGGTGCGGA, -1.28; in that of TACACCTCCACCGTGAACTCGG, -0.419.
Same read-out and setting: in the case of TTCTCGTGTGAGGTATGCCAGC it was -1.1.
On to TAGTCCTGCTTCTCTTTCCAGT, for which the sensor-assay potency score (higher = more potent) is -0.999.
As for TTGTCCTTCATGAAGACGTTGC, the sensor-assay potency score (higher = more potent) is -0.437.

The target in a further assay is LEPRE1. The assay is described as above. Conditions: shRNA.
For TTGGTAATAGTCTAGGTTCTGC, the sensor-assay potency score (higher = more potent) was -0.468.
Same read-out and setting: in the case of TTCTCTTGCAATCTCTTGGGAA it was -0.439; in that of TTTCTCTTGCAATCTCTTGGGA, -0.177; in that of TAGAGTCGCACTCCCAGTCGAA, -0.94.
TCCAGCTCCATCTCTTCGCTGA: the sensor-assay potency score (higher = more potent) is -0.664.
Same read-out and setting: the same measure for TGTATCGCTGTCATGCAGCGGC: -0.603.
Same read-out and setting: in the case of TTGTTGATCTTGAAGTAGGCGA it was -0.0372; in that of TTGAGTCTCAAGATCCTTGAAG, -0.379.
On to TGCAGCAACAGCTTTCTCCAAC, for which the sensor-assay potency score (higher = more potent) was -1.07.
Same read-out and setting: in the case of TTCTCCAACTTGTTGATCTTGA it was 0.193; in that of TACTGTATCGCTGTCATGCAGC, -0.397; in that of TACACAGACACTTAAGTACTGT, -0.0661.

A further assay deals with LGALS1. The assay is described as above. Particulars: shRNA.
Take TTGCTGTTGCACACGATGGTGT: the sensor-assay potency score (higher = more potent) was -0.61.
The sequence TTGATCTTGAAGTCACCGTCAG gave a sensor-assay potency score (higher = more potent) of 0.0268.
Still for that read-out and setting: the same measure for TTGACGGTCAGGTTGGCCTGGT: -0.281.
On to TTGCACACGATGGTGTTGGCGT, for which the sensor-assay potency score (higher = more potent) is -0.422.
Take TTCAGCACGAAGCTCTTAGCGT: the sensor-assay potency score (higher = more potent) was -0.712.
Still for that read-out and setting: the same measure for TGATCTTGAAGTCACCGTCAGC: -1.02.
TTGAGATTCAGGTTGCTGGCGA gave a sensor-assay potency score (higher = more potent) of 0.199.
Still for that read-out and setting: the same measure for TTCGTATCCATCTGGCAGCTTG: -0.744; for ATTTGATCTTGAAGTCACCGTC: 0.155.
Regarding TTTGATCTTGAAGTCACCGTCA, the sensor-assay potency score (higher = more potent) was 0.476.

The target in a further assay is LGALS7B. Described as above. Particulars: shRNA.
TTGAAGACCACCTCCGACGTGT registered a sensor-assay potency score (higher = more potent) of 0.725.
Still for that read-out and setting: the same measure for TTACATGGAACCTGCTGGCATT: -1.13; for TTTACATGGAACCTGCTGGCAT: -0.552.
